Bim-Bcl-2: disrupts Bim peptide binding to human Bcl-2 | inhibition, % at 10 µM | AID 950 | Bead-based flow cytometry, Bim peptide-Bcl-2 binding | 0.06% of 190,000 active | P10415; in the data active = inhibition above about 40%;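 note: 0% = no compound wells with probe peptide and 100% = reference peptide inhibitor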
Target sequence (P10415 whole entry, looked up): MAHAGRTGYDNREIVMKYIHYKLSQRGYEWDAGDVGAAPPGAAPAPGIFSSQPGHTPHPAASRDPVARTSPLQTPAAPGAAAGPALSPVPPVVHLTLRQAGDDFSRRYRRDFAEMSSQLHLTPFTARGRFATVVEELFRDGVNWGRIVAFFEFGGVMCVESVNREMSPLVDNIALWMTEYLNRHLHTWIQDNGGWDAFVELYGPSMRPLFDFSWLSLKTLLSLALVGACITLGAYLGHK
Bcl-B Bim block: disrupts Bim peptide binding to human Bcl-B. Q9HD36. bead-based flow cytometry. inhibition, % at 10 µM. 0.073% of 190,000 active. AID 951;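 note: 0% = tracer peptide without compound and 100% = reference inhibitor peptide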
Target sequence (Q9HD36 whole entry, looked up): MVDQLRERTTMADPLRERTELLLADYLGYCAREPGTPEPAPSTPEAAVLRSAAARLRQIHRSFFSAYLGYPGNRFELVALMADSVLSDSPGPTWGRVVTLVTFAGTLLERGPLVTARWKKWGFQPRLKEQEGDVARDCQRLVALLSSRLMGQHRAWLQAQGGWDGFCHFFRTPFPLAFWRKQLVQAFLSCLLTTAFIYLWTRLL
Pf gamet viab: kills late stage P. falciparum gametocytes. inhibition, % at 10.9 µM. P. falciparum stage V gametocytes, ATP luminescence, 24 h. AID 743093. 0.065% of 150,000 active;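 active = inhibition above the mean plus 3 SD of compounds within the control limits, set per campaign, cut at about 38% in these data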;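 note: 0% = DMSO wells and 100% = medium only without gametocytes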
Bcl-XL Bim block: human Bim-Bcl-XL interaction inhibition; Q07817; Bim peptide-Bcl-XL binding, bead flow cytometry, fluorescence; inhibition, % at 10 µM; 0.04% of 190,000 active; AID 1007
Bcl-W Bim block: human Bim-Bcl-W interaction inhibition; Q92843; bead-based flow cytometry, Bim peptide-Bcl-W binding; inhibition, % at 10 µM; 0.02% of 190,000 active;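 note: 0% = bound tracer without compound and 100% = peptide blocker; higher means less fluorescent Bim peptide bound to Bcl-W beads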
Bfl-1 Bim block: human Bim-Bfl-1 interaction inhibition; Bead-based flow cytometry, Bim-Bfl-1 binding inhibition; inhibition, % at 10 µM; Q16548; 0.12% of 190,000 active;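 note: 0% = wells without compound plus tracer and 100% = blocker peptide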
Target sequence (Q16548 whole entry, looked up): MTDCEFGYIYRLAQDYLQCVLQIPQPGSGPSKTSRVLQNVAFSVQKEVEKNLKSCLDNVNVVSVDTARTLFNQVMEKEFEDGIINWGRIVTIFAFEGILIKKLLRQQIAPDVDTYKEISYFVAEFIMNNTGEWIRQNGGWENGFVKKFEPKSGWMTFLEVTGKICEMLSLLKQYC
Bim-Bcl-XL DR: confirmation of regulators of human Bim-Bcl-XL interaction; shares compounds with Bfl-1 Bim block; AID 2084; bead-based flow cytometry, Bim-Bcl-XL binding; 40 tested, under 10 active; inhibition of binding at 100 µM; call rule not given here
Numbers without * were called inactive; . = not tested or not shown. An excerpt weighted towards active compounds, which were near 0.2% of everything screened. Cut-off read from the data, not from the text of the source, unless noted: active = inhibition above about 40%.

SMILES	Bim-Bcl-2	Bcl-B Bim block	Pf gamet viab	Bcl-XL Bim block	Bcl-W Bim block	Bfl-1 Bim block	others
O=C1C(Cl)=C(N2CCN(c3ccccc3[N+](=O)[O-])CC2)C(=O)c2ccccc21	15.0	-17.0	4.0	1.0	27.0	68.0*	Bim-Bcl-XL DR=4.35
COc1ccc(OCC(=O)Nc2cccc3ncccc23)cc1	4.0	5.0	-8.2	2.0	2.0	0.0
CC1CCCN(CC(O)CN)C1 (configuration not stated)	-2.0	-7.0	47.1*	-5.0	-3.0	-1.0
CCN1C2=NCCCN2c2cc(C)c(C)cc21	7.0	2.0	8.6	0.0	3.0	0.0
CCOC(=O)CSc1nc2cc3c(cc2cc1C)OCO3	0.0	-4.0	38.7*	-4.0	-2.0	-7.0
CC(C)(C)NC(=O)C12CCC(C)(c3nc4ccccc4nc31)C2(C)C (configuration not stated)	-6.0	-8.0	-10.8	-4.0	2.0	-11.0
N/C(=N\OC(=O)c1cccs1)C1(c2ccc(Cl)cc2Cl)CC1	.	.	2.2	.	.	.
Cc1ccc(NC(=O)Nc2sc(=S)n(C)c2C)cc1	-7.0	-11.0	.	-6.0	-1.0	-10.0
CCCn1c(=S)[nH]c2cc(C(=O)N3CCc4ccccc4C3)ccc2c1=O	-4.0	-15.0	47.3*	-8.0	-4.0	-7.0
O=[N+]([O-])c1ccc(-c2cnc(SC(c3ccccc3)c3ccccc3)[nH]2)cc1	-8.0	-12.0	-22.0	-5.0	-5.0	-10.0
O=C(Nc1ccc(C(=O)O)cc1)Nc1ccc(F)cc1F	-5.0	-6.0	-2.3	-1.0	-2.0	-8.0
O=C(NCc1ccccc1)c1ccc2nc(-c3ccco3)c(-c3ccco3)nc2c1	17.0	5.0	.	7.0	19.0	43.0*	Bim-Bcl-XL DR=15.4
COc1ccc(S(=O)(=O)NCc2cc(-c3ccccc3Cl)no2)cc1	-5.0	-9.0	.	-2.0	0.0	-10.0
CCOC(=O)CSC1=NC(=O)/C(=C/c2ccc(Br)cc2)S1	-1.0	-5.0	6.5	-2.0	1.0	33.0
COc1ccccc1OCCOCCOc1ccccc1Cl	-3.0	-7.0	50.8*	-6.0	-6.0	-4.0
Cc1cccc(N=Cc2cc3c(cc2[N+](=O)[O-])OCO3)c1	0.0	-1.0	.	0.0	0.0	2.0
O=[N+]([O-])c1c(NCCCO)cc(Sc2nc3ccccc3s2)c2nonc12	8.0	3.0	.	1.0	8.0	61.0*	Bim-Bcl-XL DR=-0.998
Cc1ccc(S(=O)(=O)N2CCN(Cc3ccccc3)CC2)c(C)c1N(C)S(=O)(=O)c1ccccc1	-13.0	-11.0	41.8*	-12.0	-8.0	-11.0
CC(C)=C1C(=O)NN(c2cccc(Cl)c2)C1=O	2.0	0.0	-11.8	-9.0	-2.0	4.0
O=[N+]([O-])c1cc(Cl)ccc1N1CCCC1	-2.0	-2.0	.	0.0	0.0	-9.0
CCOC(=O)c1c2c3c(c(Cl)ccc3[nH]c1=O)C(=O)c1ccccc1-2	21.0	20.0	8.2	51.0*	33.0	10.0
COc1ccc(N2C(=O)C(Cl)=C(NC3C(=O)N(c4ccccc4)N(C)C3C)C2=O)cc1 (configuration not stated)	.	.	.	.	.	.	Bim-Bcl-XL DR=-3.92
Cc1nnc(Sc2cc(NCCO)c([N+](=O)[O-])c3nonc23)s1	12.0	0.0	.	3.0	14.0	55.0*	Bim-Bcl-XL DR=8.4
COc1ccc(N2CC(C(=O)Nc3cc(C)ccn3)CC2=O)cc1 (configuration not stated)	.	.	2.8	.	.	.
CCOc1cc(NC(=S)NC)c(OCC)cc1NC(=O)c1ccc(OC)cc1	53.0*	41.0*	-3.1	27.0	49.0*	45.0*
SMILES	Bim-Bcl-2	Bcl-B Bim block	Pf gamet viab	Bcl-XL Bim block	Bcl-W Bim block	Bfl-1 Bim block	others
CCOc1ccc(OCCOCCOc2ccccc2Cl)cc1	18.0	14.0	-2.9	29.0	18.0	26.0
O=C(CCl)Nc1cccc2ncccc12	25.0	57.0*	2.9	34.0	25.0	21.0
O=[N+]([O-])c1ccc(-c2cnc(SCc3ccccc3Cl)[nH]2)cc1	80.0*	81.0*	.	14.0	12.0	59.0*
Cc1ccc(C(=O)N(CCCN(C)C)c2nc3ccc(Cl)cc3s2)cc1C	82.0*	79.0*	23.6	8.0	4.0	57.0*
Cc1nnc(Sc2cc(NCCCO)c([N+](=O)[O-])c3nonc23)s1	6.0	5.0	-1.4	1.0	5.0	29.0
CC(C(=O)Nc1ccccc1Oc1ccccc1)c1ccccc1 (configuration not stated)	-3.0	0.0	60.2*	-5.0	-2.0	-2.0
N#CCSc1nccc(/C=C/c2ccccc2)n1	0.0	-6.0	.	-1.0	0.0	-3.0
COc1ccc(CC(=O)NCC2CCCN(Cc3cccc(SC)c3)C2)cc1 (configuration not stated)	.	.	-11.6	.	.	.
COc1ccc(N2C(=O)C(Cl)=C(Oc3cccc(OC)c3)C2=O)cc1	2.0	-39.0	.	-8.0	0.0	43.0*	Bim-Bcl-XL DR=-8.24
Cc1[nH]nc(SCC(=O)NCc2ccc(F)cc2)c1[N+](=O)[O-]	30.0	24.0	-3.3	42.0*	30.0	36.0
Cc1ccc(C(=O)Nc2ccccc2Cl)cc1	.	.	-2.4	.	.	.
Oc1ccc(NCc2ccccc2OCc2ccccc2)cc1	11.0	-10.0	-5.9	1.0	16.0	34.0	Bim-Bcl-XL DR=-0.782
CCOC(=O)CSc1nc2cc3c(cc2cc1C#N)OCO3	-4.0	-4.0	.	-2.0	-4.0	1.0
CCOC(=O)CSC1=NC(=O)/C(=C\c2ccc(OC(C)=O)cc2)S1	12.0	6.0	-20.4	2.0	9.0	58.0*
Cc1ccc(OC(=O)c2ccc3snnc3c2)cc1	81.0*	81.0*	-11.6	14.0	11.0	62.0*
CC(C)CN1C(=O)/C(=C/c2ccco2)NC1=S	11.0	-23.0	12.9	3.0	6.0	47.0*
COc1ccc(N2C(=O)c3ccccc3C2=O)cc1	-2.0	-5.0	-6.8	-4.0	-4.0	-6.0
Cc1ccc(C(=O)N2CCN(S(=O)(=O)c3ccc(C)c([N+](=O)[O-])c3)C2)cc1	-3.0	-2.0	.	-3.0	0.0	-2.0
O=C(NC(O)C(=O)c1ccc(F)cc1)c1ccc(F)cc1 (configuration not stated)	.	.	-8.1	.	.	.
C=CCn1cc(C(=O)OCC)c(=O)c2cc(F)c(F)cc21	.	.	2.4	.	.	.
CCOC(=O)c1cc2c(ccc3ccccc32)oc1=O	0.0	6.0	48.1*	4.0	3.0	2.0
CC/C(=N/N=C(/CC)c1ccc(O)cc1)c1ccc(O)cc1	.	.	-4.4	.	.	.
COc1ccccc1-n1c(-c2ccc(Cl)cc2)c[nH]c1=S	0.0	42.0*	.	-5.0	-2.0	5.0
Cc1ccc(C)n1-c1ccc(N2CCOCC2)cc1	7.0	40.0*	-70.0	2.0	3.0	6.0
CC(=O)Nc1ccc(-n2cc(-c3ccccc3)[nH]c2=S)cc1	-1.0	-37.0	.	-5.0	-1.0	27.0	Bim-Bcl-XL DR=-10.4
CCC(=O)N(C1=C(NC)C(=O)c2ccccc2C1=O)C(C)C	-3.0	-3.0	0.2	-1.0	-2.0	-4.0
CCOc1ccc(Oc2ccc(-c3nnc(-c4ccccc4)o3)cc2[N+](=O)[O-])cc1	-1.0	-6.0	.	-1.0	-4.0	1.0
